Out of some 5,500 compounds screened, about 2,000 (36%) were called active. About 18% were inconclusive and are not listed. Rule as the data show it: active = normalized growth mostly below about 0.91 (no sharp cut-off); inconclusive = no clear call, values can overlap the other calls; inactive = mostly above about 0.92. The list shows a part of the results.
Assay: chemical genetic growth profiling, strain panel (AID 1159580);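 also: tested at 20 µM; growth read once vehicle control cultures reached saturation at 30 °C; 1 = growth at the plate median or of vehicle wells; lower values mean less growth of the strain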
Conditions: growth OD

Measured: normalized growth

Nc1nc(/C(=C/CC(=O)O)C(=O)N[C@@H]2C(=O)N3C(C(=O)O)=CCS[C@H]23)cs1
inactive: S. cerevisiae deletion strains, locus YJR075W, strain HOC1, stronger effect = lower value 1.01 | S. cerevisiae deletion strains, locus YKL009W, strain mrt4, stronger effect = lower value 0.986 | S. cerevisiae deletion strains, locus YKL068W, stronger effect = lower value 0.997 | S. cerevisiae deletion strains, locus YKL085W, strain MDH1 (second series), stronger effect = lower value 0.987 | S. cerevisiae deletion strains, locus YKL085W, strain MDH1, stronger effect = lower value 0.987 | S. cerevisiae deletion strains, locus YKL160W, strain elf1, stronger effect = lower value 0.993 | S. cerevisiae deletion strains, locus YKL190W, strain CNB1, stronger effect = lower value 1.01 | S. cerevisiae deletion strains, locus YKR001C, strain vps1, stronger effect = lower value 0.981 | S. cerevisiae deletion strains, locus YKR026C, strain gcn3, stronger effect = lower value 1 | S. cerevisiae deletion strains, locus YKR091W, strain srl3, stronger effect = lower value 1.01 | S. cerevisiae deletion strains, locus YLL001W, strain dnm1, stronger effect = lower value 1.01 | S. cerevisiae deletion strains, locus YLL026W, stronger effect = lower value 1.01 | S. cerevisiae deletion strains, locus YLL041C, strain sdh2, stronger effect = lower value 1.01 | S. cerevisiae deletion strains, locus YLR027C, strain aat2, stronger effect = lower value 1.01 | S. cerevisiae deletion strains, locus YLR039C, strain RIC1, stronger effect = lower value 1.03 | S. cerevisiae deletion strains, locus YLR058C, strain SHM2, stronger effect = lower value 0.996 | S. cerevisiae deletion strains, locus YLR102C, strain apc9, stronger effect = lower value 0.996 | S. cerevisiae deletion strains, locus YLR113W, strain HOG1, stronger effect = lower value 0.998 | S. cerevisiae deletion strains, locus YLR221C, strain rsa3, stronger effect = lower value 1.01 | S. cerevisiae deletion strains, locus YLR258W, strain gsy2, stronger effect = lower value 0.999 | S. cerevisiae deletion strains, locus YLR262C, strain YPT6 (second series), stronger effect = lower value 1.03 | S. cerevisiae deletion strains, locus YLR262C, strain YPT6, stronger effect = lower value 1.02 | S. cerevisiae deletion strains, locus YLR268W, strain sec22, stronger effect = lower value 0.987 | S. cerevisiae deletion strains, locus YLR320W, strain mms22, stronger effect = lower value 1.01 | S. cerevisiae deletion strains, locus YLR330W, strain CHS5, stronger effect = lower value 0.99 | S. cerevisiae deletion strains, locus YLR342W, strain FKS1 (second series), stronger effect = lower value 1 | S. cerevisiae deletion strains, locus YLR342W, strain FKS1, stronger effect = lower value 1.01 | S. cerevisiae deletion strains, locus YLR357W, strain rsc2, stronger effect = lower value 1.01 | S. cerevisiae deletion strains, locus YLR370C, strain arc18, stronger effect = lower value 1 | S. cerevisiae deletion strains, locus YLR371W, strain rom2, stronger effect = lower value 0.995 | S. cerevisiae deletion strains, locus YLR384C, strain iki3, stronger effect = lower value 0.997 | S. cerevisiae deletion strains, locus YLR418C, strain cdc73, stronger effect = lower value 1 | S. cerevisiae deletion strains, locus YML016C, strain PPZ1, stronger effect = lower value 0.984 | S. cerevisiae deletion strains, locus YML032C, strain rad52, stronger effect = lower value 0.997 | S. cerevisiae deletion strains, locus YML120C, strain ndi1, stronger effect = lower value 1 | S. cerevisiae deletion strains, locus YML124C, strain tub3, stronger effect = lower value 0.982 | S. cerevisiae deletion strains, locus YMR058W, strain fet3, stronger effect = lower value 0.998 | S. cerevisiae deletion strains, locus YMR078C, strain ctf18, stronger effect = lower value 0.991 | S. cerevisiae deletion strains, locus YMR125W, strain sto1, stronger effect = lower value 1.01 | S. cerevisiae deletion strains, locus YMR129W, stronger effect = lower value 1.01 | S. cerevisiae deletion strains, locus YMR205C, strain PFK2, stronger effect = lower value 1.01 | S. cerevisiae deletion strains, locus YMR223W, strain ubp8, stronger effect = lower value 1 | S. cerevisiae deletion strains, locus YMR231W, strain pep5, stronger effect = lower value 1.01 | S. cerevisiae deletion strains, locus YMR263W, strain SAP30, stronger effect = lower value 1.01 | S. cerevisiae deletion strains, locus YMR307W, strain GAS1, stronger effect = lower value 0.996 | S. cerevisiae deletion strains, locus YNL067W, strain RPL9B, stronger effect = lower value 1.03 | S. cerevisiae deletion strains, locus YNL071W, strain lat1, stronger effect = lower value 1 | S. cerevisiae deletion strains, locus YNL128W, strain TEP1, stronger effect = lower value 1.01 | S. cerevisiae deletion strains, locus YNL153C, strain GIM3, stronger effect = lower value 0.995 | S. cerevisiae deletion strains, locus YNL183C, strain NPR1, stronger effect = lower value 0.961 | S. cerevisiae deletion strains, locus YNL209W, strain ssb2, stronger effect = lower value 0.994 | S. cerevisiae deletion strains, locus YNL233W, strain BNI4, stronger effect = lower value 0.993 | S. cerevisiae deletion strains, locus YNL248C, strain rpa49, stronger effect = lower value 1.01 | S. cerevisiae deletion strains, locus YNL250W, strain rad50, stronger effect = lower value 0.987 | S. cerevisiae deletion strains, locus YNL271C, strain bni1, stronger effect = lower value 0.987 | S. cerevisiae deletion strains, locus YNL298W, strain CLA4, stronger effect = lower value 0.984 | S. cerevisiae deletion strains, locus YNL307C, strain MCK1, stronger effect = lower value 0.998 | S. cerevisiae deletion strains, locus YNL322C, strain KRE1 (second series), stronger effect = lower value 1.01 | S. cerevisiae deletion strains, locus YNL322C, strain KRE1, stronger effect = lower value 0.994 | S. cerevisiae deletion strains, locus YNR049C, strain mso1, stronger effect = lower value 1 | S. cerevisiae deletion strains, locus YNR052C, strain pop2, stronger effect = lower value 0.983 | S. cerevisiae deletion strains, locus YOL006C, strain TOP1, stronger effect = lower value 1.02 | S. cerevisiae deletion strains, locus YOL012C, strain htz1 2.11 | S. cerevisiae deletion strains, locus YOL147C, strain pex11, stronger effect = lower value 0.997 | S. cerevisiae deletion strains, locus YOR001W, strain rrp6, stronger effect = lower value 1.01 | S. cerevisiae deletion strains, locus YOR061W, strain CKA2, stronger effect = lower value 0.984 | S. cerevisiae deletion strains, locus YOR069W, strain VPS5, stronger effect = lower value 0.993 | S. cerevisiae deletion strains, locus YOR070C, strain gyp1, stronger effect = lower value 1 | S. cerevisiae deletion strains, locus YOR080W, strain dia2, stronger effect = lower value 1.01 | S. cerevisiae deletion strains, locus YOR083W, strain WHI5, stronger effect = lower value 1.01 | S. cerevisiae deletion strains, locus YOR106W, strain vam3, stronger effect = lower value 1.02 | S. cerevisiae deletion strains, locus YOR136W, strain idh2, stronger effect = lower value 0.983 | S. cerevisiae deletion strains, locus YOR144C, strain elg1, stronger effect = lower value 0.988 | S. cerevisiae deletion strains, locus YOR184W, strain ser1, stronger effect = lower value 0.999 | S. cerevisiae deletion strains, locus YOR231W, strain MKK1, stronger effect = lower value 0.986 | S. cerevisiae deletion strains, locus YOR265W, strain rbl2, stronger effect = lower value 1.01 | S. cerevisiae deletion strains, locus YOR270C, strain vph1, stronger effect = lower value 1.06 | S. cerevisiae deletion strains, locus YOR290C, strain snf2, stronger effect = lower value 0.995 | S. cerevisiae deletion strains, locus YOR316C, strain cot1, stronger effect = lower value 0.992 | S. cerevisiae deletion strains, locus YPL051W, strain arl3, stronger effect = lower value 1 | S. cerevisiae deletion strains, locus YPL055C, strain LGE1, stronger effect = lower value 1.01 | S. cerevisiae deletion strains, locus YPL078C, strain atp4, stronger effect = lower value 1 | S. cerevisiae deletion strains, locus YPL106C, strain sse1, stronger effect = lower value 1.01 | S. cerevisiae deletion strains, locus YPL240C, strain hsp82, stronger effect = lower value 1.01 | S. cerevisiae deletion strains, locus YPL241C, strain CIN2, stronger effect = lower value 0.993 | S. cerevisiae deletion strains, locus YPL256C, strain CLN2, stronger effect = lower value 0.961 | S. cerevisiae deletion strains, locus YPR119W, strain clb2, stronger effect = lower value 0.997 | S. cerevisiae deletion strains, locus YPR141C, strain kar3, stronger effect = lower value 0.99 | S. cerevisiae deletion strains, locus YPR163C, strain tif3, stronger effect = lower value 0.982 | S. cerevisiae deletion strains, locus YPR167C, strain met16, stronger effect = lower value 0.991 | S. cerevisiae deletion strains, strain wtn01, stronger effect = lower value 0.985 | S. cerevisiae strains, strain wild type, stronger effect = lower value 1.01

Source: PubChem BioAssay AID1159580 (chemical genetic matrix, 2015)
